From publication PMC7862700, “An all-to-all approach to the identification of sequence-specific readers for epigenetic DNA modifications on cytosine”

Assays:
Test in all cases: DAPPL (digital affinity profiling via proximity ligation, sequencing); 10 mM Tris-HCl pH 7.5, 50 mM NaCl, 1 mM DTT, 4% glycerol, room temperature, 30 min; GST-TFs on glutathione beads, 16-mer random dsDNA library, 0.1% formaldehyde crosslink after washing; high values mean tight binding
FEV = molecular target: T1, FEV (Homo sapiens, UniProt Q99581 1-238); details: protein: recombinant; tags: N-terminal GST; dsDNA, one strand shown
T1 sequence: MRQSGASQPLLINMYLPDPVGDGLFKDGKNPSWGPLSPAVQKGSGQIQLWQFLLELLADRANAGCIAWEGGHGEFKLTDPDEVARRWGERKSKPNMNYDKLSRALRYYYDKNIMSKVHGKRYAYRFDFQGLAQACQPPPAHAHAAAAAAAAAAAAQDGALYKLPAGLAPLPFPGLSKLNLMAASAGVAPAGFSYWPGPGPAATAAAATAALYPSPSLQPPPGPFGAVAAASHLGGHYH
Procedure, shortened: (§1)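 Each value of binding signal is a hexamer's read frequency for a factor divided by the same hexamer's frequency in the tag-only sample. Barcoded, bead-captured GST fusions of human transcription factors made in yeast were pooled with that sample and incubated with 200 nmole of a random double-stranded 16-mer DNA library in Tris/NaCl/DTT/glycerol buffer at room temperature for 30 min. Washing, 0.1% formaldehyde crosslinking, proximity ligation, PCR and Illumina NextSeq500 sequencing followed.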

ETV5 = ETV5 (Homo sapiens, UniProt P41161 1-510); details: protein: recombinant; tags: N-terminal GST; dsDNA, one strand shown
Chain of ETV5 (P41161 whole entry): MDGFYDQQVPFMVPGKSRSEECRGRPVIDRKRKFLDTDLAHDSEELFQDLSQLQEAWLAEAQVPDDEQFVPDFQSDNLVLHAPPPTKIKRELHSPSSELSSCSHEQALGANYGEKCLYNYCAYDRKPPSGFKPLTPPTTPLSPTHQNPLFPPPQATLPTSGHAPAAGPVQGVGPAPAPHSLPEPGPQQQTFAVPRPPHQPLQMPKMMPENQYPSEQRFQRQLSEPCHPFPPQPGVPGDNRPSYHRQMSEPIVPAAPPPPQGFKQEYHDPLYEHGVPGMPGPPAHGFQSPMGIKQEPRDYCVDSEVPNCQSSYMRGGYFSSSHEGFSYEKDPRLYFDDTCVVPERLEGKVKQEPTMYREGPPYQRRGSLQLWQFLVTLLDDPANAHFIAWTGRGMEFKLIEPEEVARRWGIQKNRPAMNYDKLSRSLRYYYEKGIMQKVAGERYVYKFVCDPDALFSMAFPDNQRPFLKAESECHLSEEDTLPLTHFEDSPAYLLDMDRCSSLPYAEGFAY
Procedure, shortened: as §1

HSF1 = HSF1 (Homo sapiens, UniProt Q00613 1-529); details: protein: recombinant; tags: N-terminal GST; chain copies: 3; dsDNA, one strand shown
Chain of HSF1 (Q00613 whole entry): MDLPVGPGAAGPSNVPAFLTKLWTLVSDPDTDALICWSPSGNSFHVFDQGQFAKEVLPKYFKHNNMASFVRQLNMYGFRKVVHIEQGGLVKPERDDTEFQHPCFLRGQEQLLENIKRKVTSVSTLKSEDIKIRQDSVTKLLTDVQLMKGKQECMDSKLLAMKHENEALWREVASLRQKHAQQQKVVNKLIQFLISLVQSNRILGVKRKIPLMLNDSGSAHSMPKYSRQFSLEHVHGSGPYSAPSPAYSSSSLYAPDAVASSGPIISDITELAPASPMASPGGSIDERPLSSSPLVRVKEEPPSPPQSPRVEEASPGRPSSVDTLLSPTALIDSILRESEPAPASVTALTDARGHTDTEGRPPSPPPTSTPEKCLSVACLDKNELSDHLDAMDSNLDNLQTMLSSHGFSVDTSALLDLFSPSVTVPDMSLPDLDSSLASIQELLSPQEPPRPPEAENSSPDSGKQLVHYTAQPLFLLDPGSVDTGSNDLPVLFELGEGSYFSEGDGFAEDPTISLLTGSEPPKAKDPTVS
Procedure, shortened: as §1

SPIC = molecular target: T2, SPIC (Homo sapiens, UniProt Q8N5J4 1-248); details: protein: recombinant; tags: N-terminal GST; dsDNA, one strand shown
T2 sequence: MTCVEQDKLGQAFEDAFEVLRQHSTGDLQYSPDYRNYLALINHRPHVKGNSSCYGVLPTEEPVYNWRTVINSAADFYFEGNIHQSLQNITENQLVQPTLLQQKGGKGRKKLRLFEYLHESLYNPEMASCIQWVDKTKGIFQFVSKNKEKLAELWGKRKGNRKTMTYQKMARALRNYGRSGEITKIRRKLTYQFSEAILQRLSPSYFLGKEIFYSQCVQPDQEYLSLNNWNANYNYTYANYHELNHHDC
Procedure, shortened: as §1

ELF4 = ELF4 (Homo sapiens, UniProt Q99607 1-663); details: protein: recombinant; tags: N-terminal GST; dsDNA, one strand shown
Chain of ELF4 (Q99607 whole entry): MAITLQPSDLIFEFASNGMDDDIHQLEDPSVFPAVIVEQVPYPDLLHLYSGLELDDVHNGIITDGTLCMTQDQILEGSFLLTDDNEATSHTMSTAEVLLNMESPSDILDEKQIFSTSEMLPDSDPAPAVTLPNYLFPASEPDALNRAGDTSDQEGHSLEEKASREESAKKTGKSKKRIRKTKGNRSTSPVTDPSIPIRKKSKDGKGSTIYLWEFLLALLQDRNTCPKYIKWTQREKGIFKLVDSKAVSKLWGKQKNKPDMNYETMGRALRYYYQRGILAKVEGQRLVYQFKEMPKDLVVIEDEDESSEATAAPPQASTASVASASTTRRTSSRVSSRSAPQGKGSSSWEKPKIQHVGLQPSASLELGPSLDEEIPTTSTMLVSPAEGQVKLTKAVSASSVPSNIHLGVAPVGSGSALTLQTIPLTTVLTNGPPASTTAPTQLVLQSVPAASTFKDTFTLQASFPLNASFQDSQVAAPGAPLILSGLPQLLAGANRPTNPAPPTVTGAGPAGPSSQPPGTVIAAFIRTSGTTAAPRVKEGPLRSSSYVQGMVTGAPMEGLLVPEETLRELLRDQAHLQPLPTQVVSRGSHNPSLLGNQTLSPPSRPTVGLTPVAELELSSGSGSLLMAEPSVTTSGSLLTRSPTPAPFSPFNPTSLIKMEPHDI
Procedure, shortened: as §1

ELK4 = molecular target: T3, ELK4 (Homo sapiens, UniProt P28324-2 1-405); details: protein: recombinant; tags: N-terminal GST; dsDNA, one strand shown
T3 sequence: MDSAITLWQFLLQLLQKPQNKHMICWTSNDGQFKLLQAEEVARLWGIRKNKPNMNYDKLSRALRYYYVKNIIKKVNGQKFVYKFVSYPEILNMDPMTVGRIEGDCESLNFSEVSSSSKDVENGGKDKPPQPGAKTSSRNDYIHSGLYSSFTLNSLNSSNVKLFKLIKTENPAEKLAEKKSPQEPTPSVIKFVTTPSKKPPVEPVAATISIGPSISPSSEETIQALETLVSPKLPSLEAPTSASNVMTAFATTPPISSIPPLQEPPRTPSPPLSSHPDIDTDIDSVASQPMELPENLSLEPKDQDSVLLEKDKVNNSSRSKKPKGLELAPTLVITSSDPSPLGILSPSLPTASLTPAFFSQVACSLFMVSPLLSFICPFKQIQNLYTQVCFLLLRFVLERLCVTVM
Procedure, shortened: as §1

ETV2 = molecular target: T4, ETV2 (Homo sapiens, UniProt O00321 1-342); details: protein: recombinant; tags: N-terminal GST; dsDNA, one strand shown
T4 sequence: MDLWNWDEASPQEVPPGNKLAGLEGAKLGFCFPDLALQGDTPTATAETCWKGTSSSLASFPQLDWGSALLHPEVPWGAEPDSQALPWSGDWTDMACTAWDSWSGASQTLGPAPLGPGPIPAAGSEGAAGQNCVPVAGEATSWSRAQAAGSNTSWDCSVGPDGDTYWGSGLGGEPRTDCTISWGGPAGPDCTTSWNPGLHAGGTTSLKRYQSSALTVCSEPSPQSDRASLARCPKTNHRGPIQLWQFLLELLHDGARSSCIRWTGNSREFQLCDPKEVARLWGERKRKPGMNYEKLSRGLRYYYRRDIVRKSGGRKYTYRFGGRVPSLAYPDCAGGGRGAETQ
Procedure, shortened: as §1

ELF3 = molecular target: T5, ELF3 (Homo sapiens, UniProt P78545 1-371); details: protein: recombinant; tags: N-terminal GST; dsDNA, one strand shown
T5 sequence: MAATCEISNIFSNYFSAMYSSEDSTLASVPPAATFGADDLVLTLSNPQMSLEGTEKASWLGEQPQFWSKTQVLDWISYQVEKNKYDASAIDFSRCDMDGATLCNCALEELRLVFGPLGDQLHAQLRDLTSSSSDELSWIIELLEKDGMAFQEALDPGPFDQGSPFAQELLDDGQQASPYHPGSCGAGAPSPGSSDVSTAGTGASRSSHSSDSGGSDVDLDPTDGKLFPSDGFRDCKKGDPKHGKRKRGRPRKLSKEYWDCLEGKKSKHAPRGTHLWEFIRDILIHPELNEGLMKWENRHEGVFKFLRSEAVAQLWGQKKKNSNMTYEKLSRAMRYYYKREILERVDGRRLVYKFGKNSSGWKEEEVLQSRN
Procedure, shortened: as §1

CRX = CRX (Homo sapiens, UniProt O43186 1-299); details: protein: recombinant; tags: N-terminal GST; dsDNA, one strand shown
Chain of CRX (O43186 whole entry): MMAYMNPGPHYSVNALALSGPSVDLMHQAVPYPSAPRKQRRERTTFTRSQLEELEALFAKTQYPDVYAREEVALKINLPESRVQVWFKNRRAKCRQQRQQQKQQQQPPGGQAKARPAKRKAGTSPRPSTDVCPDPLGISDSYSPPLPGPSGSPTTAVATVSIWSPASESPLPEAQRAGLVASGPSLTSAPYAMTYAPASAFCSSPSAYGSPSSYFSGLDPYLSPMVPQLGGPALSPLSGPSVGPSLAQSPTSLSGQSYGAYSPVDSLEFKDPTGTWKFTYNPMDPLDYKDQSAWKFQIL
Procedure, shortened: as §1

ETV1 = ETV1 (Homo sapiens, UniProt P50549 1-477); details: protein: recombinant; tags: N-terminal GST; dsDNA, one strand shown
Chain of ETV1 (P50549 whole entry): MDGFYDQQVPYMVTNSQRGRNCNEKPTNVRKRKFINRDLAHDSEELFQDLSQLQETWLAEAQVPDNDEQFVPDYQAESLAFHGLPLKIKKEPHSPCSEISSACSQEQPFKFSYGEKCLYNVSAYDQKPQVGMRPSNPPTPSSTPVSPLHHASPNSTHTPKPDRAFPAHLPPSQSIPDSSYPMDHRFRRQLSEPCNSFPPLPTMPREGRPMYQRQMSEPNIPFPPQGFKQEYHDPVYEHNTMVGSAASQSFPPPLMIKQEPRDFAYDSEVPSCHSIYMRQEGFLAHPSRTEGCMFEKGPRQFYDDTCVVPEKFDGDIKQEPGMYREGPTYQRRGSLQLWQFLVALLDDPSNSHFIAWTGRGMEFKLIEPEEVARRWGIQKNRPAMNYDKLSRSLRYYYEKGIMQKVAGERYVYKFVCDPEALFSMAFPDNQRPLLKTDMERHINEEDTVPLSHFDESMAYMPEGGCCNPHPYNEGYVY
Procedure, shortened: as §1

ERF = molecular target: T6, ERF (Homo sapiens, UniProt P50548 1-548); details: protein: recombinant; tags: N-terminal GST; dsDNA, one strand shown
T6 sequence: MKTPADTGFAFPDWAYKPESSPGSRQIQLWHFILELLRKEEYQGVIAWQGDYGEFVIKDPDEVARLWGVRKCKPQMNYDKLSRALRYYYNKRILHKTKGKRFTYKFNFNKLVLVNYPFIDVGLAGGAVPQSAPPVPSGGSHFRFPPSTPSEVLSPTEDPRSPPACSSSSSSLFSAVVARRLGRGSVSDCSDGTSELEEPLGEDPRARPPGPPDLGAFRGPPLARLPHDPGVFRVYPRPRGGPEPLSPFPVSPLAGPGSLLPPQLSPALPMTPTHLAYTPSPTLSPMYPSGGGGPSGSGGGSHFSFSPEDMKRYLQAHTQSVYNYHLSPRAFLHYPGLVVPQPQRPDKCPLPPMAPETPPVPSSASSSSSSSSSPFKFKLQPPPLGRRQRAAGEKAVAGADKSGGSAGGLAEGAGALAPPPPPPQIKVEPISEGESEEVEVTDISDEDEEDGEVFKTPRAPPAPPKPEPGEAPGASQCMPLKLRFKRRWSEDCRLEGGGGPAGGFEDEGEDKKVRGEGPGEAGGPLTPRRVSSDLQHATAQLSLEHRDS
Procedure, shortened: as §1

ETV3L = molecular target: T7, ETV3L (Homo sapiens, UniProt Q6ZN32 1-361); details: protein: recombinant; tags: N-terminal GST; dsDNA, one strand shown
T7 sequence: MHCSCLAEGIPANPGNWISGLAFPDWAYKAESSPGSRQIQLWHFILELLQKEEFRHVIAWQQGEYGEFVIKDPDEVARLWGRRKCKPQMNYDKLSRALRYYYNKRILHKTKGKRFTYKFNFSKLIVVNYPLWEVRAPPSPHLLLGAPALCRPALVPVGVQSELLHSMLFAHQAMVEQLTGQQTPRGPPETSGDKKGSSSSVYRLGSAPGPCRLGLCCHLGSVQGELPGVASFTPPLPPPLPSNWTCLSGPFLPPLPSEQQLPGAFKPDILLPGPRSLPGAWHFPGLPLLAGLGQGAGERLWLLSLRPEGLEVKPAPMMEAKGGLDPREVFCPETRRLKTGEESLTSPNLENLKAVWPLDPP
Procedure, shortened: as §1

ETS2 = molecular target: T8, ETS2 (Homo sapiens, UniProt P15036 1-469); details: protein: recombinant; tags: N-terminal GST; dsDNA, one strand shown
T8 sequence: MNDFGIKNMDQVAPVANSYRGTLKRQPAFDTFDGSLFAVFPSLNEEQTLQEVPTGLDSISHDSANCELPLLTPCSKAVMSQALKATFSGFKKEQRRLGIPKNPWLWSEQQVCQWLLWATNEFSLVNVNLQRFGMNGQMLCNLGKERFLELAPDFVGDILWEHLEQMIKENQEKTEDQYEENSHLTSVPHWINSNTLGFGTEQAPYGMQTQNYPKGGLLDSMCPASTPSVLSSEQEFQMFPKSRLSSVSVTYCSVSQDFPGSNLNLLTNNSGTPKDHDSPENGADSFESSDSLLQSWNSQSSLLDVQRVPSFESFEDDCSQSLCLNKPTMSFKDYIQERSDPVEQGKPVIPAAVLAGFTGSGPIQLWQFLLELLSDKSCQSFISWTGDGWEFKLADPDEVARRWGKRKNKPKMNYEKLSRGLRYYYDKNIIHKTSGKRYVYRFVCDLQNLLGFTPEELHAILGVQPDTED
Procedure, shortened: as §1

SPDEF = molecular target: T9, SPDEF (Homo sapiens, UniProt O95238 1-335); details: protein: recombinant; tags: N-terminal GST; dsDNA, one strand shown
T9 sequence: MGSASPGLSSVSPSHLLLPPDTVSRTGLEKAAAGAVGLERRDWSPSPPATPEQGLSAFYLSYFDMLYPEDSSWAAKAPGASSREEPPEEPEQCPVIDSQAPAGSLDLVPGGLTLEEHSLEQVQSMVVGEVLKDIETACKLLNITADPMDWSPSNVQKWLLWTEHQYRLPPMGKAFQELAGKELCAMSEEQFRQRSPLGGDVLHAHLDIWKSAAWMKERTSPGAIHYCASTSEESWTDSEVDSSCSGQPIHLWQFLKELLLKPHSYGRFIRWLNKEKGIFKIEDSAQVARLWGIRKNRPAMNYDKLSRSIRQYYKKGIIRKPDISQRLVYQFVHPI
Procedure, shortened: as §1

ETV7 = molecular target: T10, ETV7 (Homo sapiens, UniProt Q9Y603 1-341); details: protein: recombinant; tags: N-terminal GST; dsDNA, one strand shown
T10 sequence: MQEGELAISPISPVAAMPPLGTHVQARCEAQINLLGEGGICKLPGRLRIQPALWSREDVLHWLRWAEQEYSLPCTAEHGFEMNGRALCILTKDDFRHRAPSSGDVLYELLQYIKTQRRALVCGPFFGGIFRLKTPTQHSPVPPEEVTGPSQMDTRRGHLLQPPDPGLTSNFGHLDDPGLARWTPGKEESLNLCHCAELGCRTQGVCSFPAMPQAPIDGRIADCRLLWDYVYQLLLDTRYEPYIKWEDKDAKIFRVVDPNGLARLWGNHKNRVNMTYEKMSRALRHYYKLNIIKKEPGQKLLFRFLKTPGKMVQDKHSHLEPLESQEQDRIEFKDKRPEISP
Procedure, shortened: as §1

ELF5 = molecular target: T11, ELF5 (Homo sapiens, UniProt Q9UKW6-2 1-255); details: protein: recombinant; tags: N-terminal GST; dsDNA, one strand shown
T11 sequence: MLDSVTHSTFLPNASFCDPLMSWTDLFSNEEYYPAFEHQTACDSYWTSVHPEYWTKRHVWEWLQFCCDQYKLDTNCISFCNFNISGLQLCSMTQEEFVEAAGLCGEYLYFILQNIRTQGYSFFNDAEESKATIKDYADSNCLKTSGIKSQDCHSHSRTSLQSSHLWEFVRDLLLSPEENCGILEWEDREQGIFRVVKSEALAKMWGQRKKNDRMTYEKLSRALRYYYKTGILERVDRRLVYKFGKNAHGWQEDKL
Procedure, shortened: as §1

ETV3 = molecular target: T12, ETV3 (Homo sapiens, UniProt P41162-2 1-143); details: protein: recombinant; tags: N-terminal GST; dsDNA, one strand shown
T12 sequence: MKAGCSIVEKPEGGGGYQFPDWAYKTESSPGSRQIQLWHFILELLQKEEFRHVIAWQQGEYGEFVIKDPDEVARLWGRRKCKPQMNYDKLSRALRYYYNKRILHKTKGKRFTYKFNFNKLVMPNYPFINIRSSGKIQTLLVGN
Procedure, shortened: as §1

ETV6 = ETV6 (Homo sapiens, UniProt P41212 1-452); details: protein: recombinant; tags: N-terminal GST; dsDNA, one strand shown
Chain of ETV6 (P41212 whole entry): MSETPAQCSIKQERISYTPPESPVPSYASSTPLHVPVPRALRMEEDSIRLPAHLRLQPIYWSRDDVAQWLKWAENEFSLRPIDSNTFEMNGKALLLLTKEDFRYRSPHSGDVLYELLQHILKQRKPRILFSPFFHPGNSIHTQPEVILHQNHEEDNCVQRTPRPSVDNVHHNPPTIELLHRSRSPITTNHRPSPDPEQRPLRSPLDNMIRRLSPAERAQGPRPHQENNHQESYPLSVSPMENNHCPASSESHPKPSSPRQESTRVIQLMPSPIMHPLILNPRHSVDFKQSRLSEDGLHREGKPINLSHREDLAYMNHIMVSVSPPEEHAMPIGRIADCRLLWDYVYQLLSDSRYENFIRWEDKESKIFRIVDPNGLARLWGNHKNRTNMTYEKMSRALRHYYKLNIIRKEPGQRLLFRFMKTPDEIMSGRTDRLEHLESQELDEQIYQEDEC
Procedure, shortened: as §1

What does the source list for CATGCT?
binding signal (FEV): 1.22 fold enrichment (6-mer frequency, TF over GST control); binding signal (ETV5): 1.13 fold enrichment (6-mer frequency, TF over GST control); binding signal (HSF1): 1.13 fold enrichment (6-mer frequency, TF over GST control); binding signal (SPIC): 1.34 fold enrichment (6-mer frequency, TF over GST control); binding signal (ELF4): 1.15 fold enrichment (6-mer frequency, TF over GST control); binding signal (ELK4): 1.3 fold enrichment (6-mer frequency, TF over GST control); binding signal (ETV2): 1.35 fold enrichment (6-mer frequency, TF over GST control); binding signal (ELF3): 1.27 fold enrichment (6-mer frequency, TF over GST control); binding signal (CRX): 1.1 fold enrichment (6-mer frequency, TF over GST control); binding signal (ETV1): 1.19 fold enrichment (6-mer frequency, TF over GST control); binding signal (ERF): 1.2 fold enrichment (6-mer frequency, TF over GST control); binding signal (ETV3L): 1.35 fold enrichment (6-mer frequency, TF over GST control); binding signal (ETS2): 1.25 fold enrichment (6-mer frequency, TF over GST control); binding signal (SPDEF): 1.2 fold enrichment (6-mer frequency, TF over GST control); binding signal (ETV7): 1.2 fold enrichment (6-mer frequency, TF over GST control); binding signal (ELF5): 1.19 fold enrichment (6-mer frequency, TF over GST control); binding signal (ETV3): 1.19 fold enrichment (6-mer frequency, TF over GST control); binding signal (ETV6): 1.28 fold enrichment (6-mer frequency, TF over GST control)
